An excerpt weighted towards active compounds, which were near 4.4% of everything screened.
PfHsp90 yeast 2: growth inhibition of yeast expressing Plasmodium Hsp90. S. cerevisiae expressing PfHsp90, BacTiter-Glo ATP, 48 h; yeast lacking PDR1 and PDR3 efflux regulators. inhibition, % at 9.4 µM. actives 0.32% (n = 310,000). AID 504621;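 active = every replicate shows inhibition above about 80%, whatever the replicate mean, limit read from the data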;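 note: 0% = DMSO neutral controls and 100% = 20 µM radicicol positive controls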
Mot1-301 SUMO: SUMOylation pathway inhibition by Mot1-301 growth rescue; AID 2716; growth rescue, % at 18.8 µM; actives 1% (n = 320,000); S. cerevisiae Mot1-301 growth rescue, ATP luminescence, 38.5C; percent above DMSO median, 100 means doubled;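 active = every valid replicate shows activation above 250% relative to neutral control wells; inactive = the rest, any valid replicate at or below 250%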;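 note: OY570 slx delta 5 strain wells were the positive control but not used for scaling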
tim23-1 inh: inhibits growth of tim23-1 mutant yeast; S. cerevisiae tim23-1 growth, BacTiter-Glo luminescence, 24 h; AID 463212; actives 1.3% (n = 330,000); inhibition, % at 20 µM;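 active = growth inhibition of the mutant yeast at or above 50%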;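 note: temperature-sensitive mutant grown at 25 °C; plate controls were DMSO-treated mutant yeast for no effect and medium wells lacking yeast for full effect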
TIM10 inh: TIM10 yeast growth inhibition | inhibition, % at 10 µM | actives 1.4% (n = 330,000) | AID 463195 | S. cerevisiae TIM10 strain growth, BacTiter-Glo luminescence, 24 h;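 active = inhibition of 40% or more at the single tested concentration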;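 note: wild-type TIM10 isogenic control strain grown at permissive 25 °C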
tim10-1 inh: inhibits growth of tim10-1 mutant yeast; S. cerevisiae tim10-1 ts strain growth, BacTiter-Glo, 24 h; inhibition, % at 20 µM; actives 2.2% (n = 330,000); AID 463190;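 active = inhibition of at least 40%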;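 note: mutant grown at 25 °C; 0% = DMSO wells with yeast and 100% = wells holding no yeast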
Mot1 SUMO dose: yeast SUMO pathway inhibition in dose response | shares compounds with Mot1-301 SUMO | 2,300 tested, under 10 active | S. cerevisiae Mot1-301 galactose growth, ATP luminescence, 24 h; -100 = growth of slx-deleted rescue strain | growth activity, percent, % at 42 µM;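 active = Signal drops as the depositor expects, and the fitted half-maximal dose is no more than ten times the top valid tested dose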;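 note: more negative values mean stronger growth rescue toward the control strain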
* marks the source's active call; other numbers are inactive results; / = no result given; + = active, no number.

SMILES | PfHsp90 yeast 2 | Mot1-301 SUMO | tim23-1 inh | TIM10 inh | tim10-1 inh | Mot1 SUMO dose
N#Cc1c(Cn2cncn2)nc(=O)n(-c2ccc(Cl)cc2)c1N | -10 | + | 8 | 4 | 12 | 0
COc1ccccc1NC(=S)N(Cc1ccco1)Cc1cc2cccc(C)c2[nH]c1=O | -3 | 387* | 10 | 2 | 26 | 0
O=C(CN1c2cccc3cccc(c23)S1(=O)=O)N1CCCCC1 | 12 | 196 | 17 | 10 | 9 | /
O=C(c1cc(COc2ccc(F)cc2Cl)on1)N1CCCCCC1 | -13 | / | 49 | -4 | 37 | /
COc1cccc(NC(=O)c2ccc(N3C(=O)C4CC=CCC4C3=O)cc2)c1 (centres undefined) | 2 | 19 | 2 | -21 | -4 | /
Cc1oc2c(C)c3oc(=O)c(CCC(=O)O)c(C)c3cc2c1-c1ccccc1 | -14 | -2 | 16 | -17 | -23 | /
CCN1CCCC1CNC(=O)Cn1cc(C)c(=O)[nH]c1=O (centres undefined) | 5 | / | / | / | / | /
COc1ccccc1CC(=O)N1CCN(S(=O)(=O)c2ccccc2)CC1 | -4 | 383* | 4 | -7 | 5 | 0
CCC1Sc2ccc(S(=O)(=O)CCC(=O)Nc3c(Cl)cc(OC)cc3OC)cc2NC1=O (centres undefined) | -5 | 11 | 11 | 2 | 22 | /
Cc1ccccc1Nc1cc(=O)oc2ccccc12 | -5 | 370* | -14 | -2 | 0 | 1
COc1cc(C(=O)OCC(=O)N2CCC(C)CC2)cc2c1OCCO2 | 6 | -17 | 23 | 6 | -4 | /
CCOC(=O)Cn1c(C)c(Br)c(=O)c2cccc(C)c21 | 22 | + | 13 | -5 | 5 | 0
COc1cccc(/C=N/NC(=O)CNC(=O)c2ccco2)c1O | 10 | 400* | 5 | -5 | 0 | -1
Cn1nnnc1Sc1ncnc2scc(-c3ccc(F)cc3)c12 | 10 | -34 | 19 | 4 | 34 | /
O=C(OCC(=O)N1CCN(c2ccccc2)CC1)c1nc(Cl)ccc1Cl | / | 641* | -2 | -7 | -6 | 0
Cc1cccc(N(CC(=O)N2CCc3ccccc3C2)S(C)(=O)=O)c1C | 6 | 379 | 9 | 5 | 1 | /
Nc1nnc(-c2ccc(F)cc2)s1 | 3 | -19 | 13 | 2 | 11 | /
NS(=O)(=O)c1cccc(NC(=O)c2cccnc2Oc2ccccc2)c1 | 9 | 936* | 20 | 13 | -1 | 0
O=C(CCc1ccccc1)N1CCN(c2ccccc2F)CC1 | 4 | 793* | 16 | -20 | 29 | 0
Cc1cc(C(=O)CN2C(=O)NC3(CCCc4sccc43)C2=O)c(C)n1-c1ccccc1 (centres undefined) | 18 | 38 | 8 | 28 | 19 | /
CCOC(=O)C1=C(C)Nc2ncnn2C1/C=C/c1ccccc1 (centres undefined) | -3 | 613* | 12 | -5 | 21 | 0
N/C(=N\NC(=O)c1sccc1OCc1ccc(Cl)cc1Cl)c1ccccn1 | -29 | 529* | 10 | -12 | 0 | 0
CC1(C)CC(=O)C(C(=O)c2ccccc2)C(=O)C1Cl (centres undefined) | -6 | 536* | 13 | -12 | -2 | -1
COc1cc(C(c2c(C)[nH][nH]c2=O)c2c(C)[nH][nH]c2=O)cc(OC)c1OC | -23 | 674* | 15 | -7 | -7 | 0
COc1ccc(C(=O)NC(=S)NCc2cccnc2)cc1Cl | -30 | 2 | -3 | -13 | 15 | /
Cc1cccc(N2CCN(C(=O)CN3C(=O)NC(C)(C)C3=O)CC2)c1C | -5 | 527* | 1 | -13 | 11 | 0
COc1ccccc1C1NC(=O)CS1 (centres undefined) | 5 | 360* | 14 | 3 | 16 | 0
Cc1nn(C)c(Cl)c1CN1CCC(CO)(CCOc2ccccc2)CC1 | 12 | 6 | -2 | -4 | 4 | /
CC(CNC(=O)COC(=O)c1ccco1)c1ccccc1 (centres undefined) | -37 | -12 | 13 | -4 | 11 | /
O=C1CC2(CCN(C(=O)c3ccc(F)c(F)c3)CC2)Oc2ccccc21 | -14 | -10 | 13 | -1 | 15 | /

Assay outcomes: PubChem BioAssay, several laboratories
